VP16 counter = inhibits Gal4-VP16 luciferase reporter, ROR gamma counter-screen. 310,000 tested, 3.5% active. AID 2546. Drosophila S2 Gal4-VP16 UAS-luciferase, luminescence, 20 h. Potency, µM (series often up to 53.6 µM), usual class: inhibitors;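 also: Gal4-VP16 expression switched on by copper sulfate through the metallothionein promoter; nearly all actives have a fitted effect of over 50% in size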
CtBP-E1A blk = blocks the CtBP interaction with E1A. AID 651724. 340,000 tested, 0.49% active. activity change, % (test concentration not listed). AlphaScreen GST-E1A/His-CtBP binding, 1536-well; hits give low values; in the data active = activity change below about -65%; inconclusive = mostly about -30% to -63%
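Homogeneous bead-based format: GST-tagged E1A captured on glutathione donor beads, His-tagged CtBP on nickel acceptor beads; compounds precede bead addition by 2 h at 37 °C.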
PKM2 activator = increases activity of human pyruvate kinase M2 | P14618 | purified PKM2, Kinase-Glo ATP luminescence, activation; response scale: 0% is enzyme alone, no compound | Potency, µM (highest dose often 57.5 µM), actives largely listed as activators | 260,000 tested, 0.34% active | AID 1631; also: nearly all actives have a fitted effect of over 55% in size
Target sequence (P14618 whole entry, looked up): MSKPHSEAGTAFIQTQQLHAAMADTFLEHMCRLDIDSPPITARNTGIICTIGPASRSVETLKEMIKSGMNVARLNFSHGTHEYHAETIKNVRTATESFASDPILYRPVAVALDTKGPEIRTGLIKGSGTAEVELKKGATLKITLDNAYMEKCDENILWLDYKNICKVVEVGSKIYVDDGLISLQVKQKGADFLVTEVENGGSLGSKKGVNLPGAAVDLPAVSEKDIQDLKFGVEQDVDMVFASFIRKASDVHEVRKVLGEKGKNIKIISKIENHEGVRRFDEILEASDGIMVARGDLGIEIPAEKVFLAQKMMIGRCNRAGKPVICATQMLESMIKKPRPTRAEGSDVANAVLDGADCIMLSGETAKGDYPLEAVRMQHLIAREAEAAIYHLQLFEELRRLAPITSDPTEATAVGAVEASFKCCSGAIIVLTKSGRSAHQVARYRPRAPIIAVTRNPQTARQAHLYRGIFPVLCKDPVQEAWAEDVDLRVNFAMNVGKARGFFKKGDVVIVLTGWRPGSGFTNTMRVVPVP
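Kinase-Glo luminescence reports ATP generated from ADP (0.1 mM) and PEP (0.5 mM) by purified hPK-M2 after 1 h at room temperature, pH 7.2 imidazole buffer; intermediate enzyme activity allows detecting inhibitors and activators.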
RORg inh = blocks mouse ROR gamma transcriptional activity. P51450. 310,000 tested, 5.4% active. Potency, µM (doses to about 53.6 µM), hits mostly inhibitors. Drosophila S2 Gal4-RORgamma UAS-luciferase reporter, 20 h. AID 2551; also: nearly all actives have a fitted effect of over 60% in size
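Compounds are pin-transferred onto Drosophila Schneider cells expressing a copper-inducible Gal4–ROR gamma transactivation domain fusion. After 1 hr, copper sulfate is added to 700 uM final; luciferase is read 20 hr later.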
Six1-Eya2 inh = Six1/Eya2 interaction inhibition; AlphaScreen GST-Six1/His-Eya2 binding, biochemical; hits give low values; activity change, % (test concentration not listed); AID 651725; Q15475+O00167; 360,000 tested, 0.56% active; in the data active = activity change below about -65%; inconclusive = mostly about -30% to -63%
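AlphaScreen luminescence read after one hour at 37 °C in darkness. Pin-transferred compounds met GST-Six1 and His-Eya2 protein (5X stock 250 nM/500 nM) plus glutathione donor and Ni-chelate acceptor beads (5X, 50 ug/mL).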
Numbers stand for hits; – = inactive; ? = inconclusive; · = no result shown; [ ] = remark or other dose. Only some compounds are listed: those with a hit (about 5.6% of all), similar ones and a draw of the others. Unless noted, calls follow the shape of the dose curve; as a rule, active = well fitted curve in the direction sought with a large enough effect; inconclusive = small, poorly fitted or top-dose-only effect, or another doubt; inactive = no such curve, though single readings can be large; an effect the other way counts as inactive or inconclusive.

SMILES	VP16 counter	CtBP-E1A blk	PKM2 activator	RORg inh	Six1-Eya2 inh
Cc1c(N=Nc2c(O)n(-c3ccc(Br)cc3)c(=O)[nH]c2=O)c(=O)n(-c2ccccc2)n1C	–	-93.7	–	–	-92.1
Cc1cc(/C=C2\C(=O)NC(=O)N(c3ccc(Cl)cc3)C2=O)c(C)n1-c1sc2c(c1C#N)CCCC2	–	·	–	–	–
ClC(Cl)Br	–	·	·	–	·
O=C(CSc1nnc(NC(=O)c2ccccc2[N+](=O)[O-])s1)NCc1ccco1	–	–	–	?	–
Fc1ccccc1CCNCc1cccc2ccccc12	20µM	–	–	?	–
OCCBr	–	·	·	–	·
COc1cc([N+](=O)[O-])c2ncccc2c1[N+](=O)[O-]	·	?	·	·	-83.4
C=Cn1ccnc1P(=S)(c1nccn1C=C)C1CCCCC1	?	–	–	10µM	–
Oc1c(Cl)cc(Cl)cc1CN1CCN(Cc2ccccc2)CC1	–	–	–	–	-73.1
COc1ccc(C(=O)C2CCCN(C3CSCCSC3)C2)c(OC)c1 (configuration not stated)	–	–	–	?	–
C=Cn1ccnc1P(=S)(c1ccn(C)c1)c1nccn1C=C	–	–	–	?	–
CNc1cc(Cl)c2nonc2c1[N+](=O)[O-]	3.55µM	–	–	1µM	–
Cc1cc(O)c2c3c(c(=O)oc2c1)CCC(C)C3 (configuration not stated)	20µM	–	–[11.5 µM]	?	–
C=C(C)C1CCC(C)=CC1c1c(OC)cc(C)cc1OC (configuration not stated)	–	·	·	–	·
CC(=O)O[C@H]1C[C@H](O[C@H]2[C@@H](O)CC(O[C@H]3[C@@H](O)C[C@H](O[C@H]4CC[C@@]5(C)[C@H](CC[C@@H]6[C@@H]5CC[C@]5(C)[C@@H](C7=CC(=O)OC7)CC[C@]65O)C4)O[C@@H]3C)O[C@@H]2C)O[C@H](C)[C@H]1O[C@@H]1O[C@H](CO)[C@@H](O)[C@H](O)[C@H]1O (some centres not stated)	–	·	·	?	·
c1ccc(-c2cc3c(nc2-c2ccccc2)CCNC3)cc1	–[10 µM]	·	·	–[10 µM]	·
CCCCCCCCCOc1ccc2[nH]cc(CCN)c2c1	?	·	–	3.16µM	·
NC(N)=NN=C(/C=C/c1ccc([N+](=O)[O-])o1)/C=C/c1ccc([N+](=O)[O-])o1	?	·	·	5.01µM	·
C=Cn1ccnc1P(=S)(c1nccn1C=C)c1nccn1C=C	–	-90.9	–	–	?
COc1ccc(-n2c(=O)[nH]c3ccccc3c2=O)cc1	–	–	–	–	–
Oc1cc(Cl)cc(Cl)c1Cl	–	–	·	?	–
Nc1c2c(nc3sc4c(c13)CCCC4)CCCC2	–	–	–	–	–
CCOC(=O)c1c(-n2c(C)cc(/C=C3\C(=O)NC(=O)N(C)C3=O)c2C)sc2c1CCCC2	–	–	15.8µM	–	–
ClC(Cl)(Cl)C(Cl)(Cl)Cl	–	·	·	–	·
COc1ccc(N2C(=O)/C(=C/c3ccc(C)o3)C(=O)NC2=S)cc1	–	–	·	–	–
SMILES	VP16 counter	CtBP-E1A blk	PKM2 activator	RORg inh	Six1-Eya2 inh
Cc1c(N=Nc2c(O)[nH]c(=O)[nH]c2=O)c(=O)n(-c2ccccc2)n1C	–	·	–	–	-91.2
CC12CCC(O)CC1CCC1C2CCC2(C)C(C3=CC(=O)OC3)CCC12O (configuration not stated)	·	–	·	·	–
Clc1ccc(C2(Cn3cncn3)OCCO2)c(Cl)c1	–	·	·	–	·
Cc1ccc(OCCOc2cccc(C=C3C(=O)NC(=O)NC3=O)c2)c(C)c1	4µM	–	–[11.5 µM]	7.9µM	–
COc1ccc2[nH]cc(CCN)c2c1	–	–	–	–	–
COc1cc2c(ccc3c4cc(OC)c(OC)cc4c[n+](C)c23)cc1O	·	–	·	·	?
